# Screening data deposited in PubChem BioAssay by several laboratories.
# PHOSPHO1 inh – blocks human PHOSPHO1 phosphatase activity | Q8TCT1 | recombinant PHOSPHO1, absorbance phosphatase assay | inhibition, % at 13.3 µM | actives 1.1% (n = 290,000); in the data active = inhibition above about 60%
# MLLE-PAM2 inh – inhibitors of microRNA-mediated deadenylation, human PABP1 MLLE binding; GST-MLLE / FITC-PAM2 fluorescence polarization; actives 0.36% (n = 360,000); AID 588489; inhibition, % at 20 µM; in the data active = inhibition above about 35%, passing the limit was not always enough
# Target sequence (P11940 whole entry, looked up): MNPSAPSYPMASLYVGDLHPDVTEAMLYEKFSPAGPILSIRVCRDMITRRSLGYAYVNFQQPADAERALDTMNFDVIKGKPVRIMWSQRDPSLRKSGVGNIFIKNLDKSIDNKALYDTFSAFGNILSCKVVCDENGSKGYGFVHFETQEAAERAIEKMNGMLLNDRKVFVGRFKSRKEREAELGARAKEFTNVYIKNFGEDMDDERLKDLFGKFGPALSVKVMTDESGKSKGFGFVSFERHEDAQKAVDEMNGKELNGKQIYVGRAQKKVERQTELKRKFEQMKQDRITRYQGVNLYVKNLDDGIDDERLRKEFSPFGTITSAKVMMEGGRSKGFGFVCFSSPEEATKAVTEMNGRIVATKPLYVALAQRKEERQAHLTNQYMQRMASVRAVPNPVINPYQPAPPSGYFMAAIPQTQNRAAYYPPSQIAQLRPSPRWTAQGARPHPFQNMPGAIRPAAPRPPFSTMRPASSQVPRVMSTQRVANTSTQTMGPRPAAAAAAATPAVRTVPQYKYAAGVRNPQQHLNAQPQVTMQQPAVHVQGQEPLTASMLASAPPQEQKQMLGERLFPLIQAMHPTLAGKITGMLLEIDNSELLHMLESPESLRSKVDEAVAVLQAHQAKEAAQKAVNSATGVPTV
# PABP FP inh – blocks human PABP binding to poly(A) RNA; calls only at 35 µM; actives 1% (n = 290,000); fluorescence polarization;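 also: calls also rest on retests at 20 µM and on dose response follow-up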
# eIF4H FP inh – inhibitors of RNA binding by human eIF4H | Q15056 | eIF4H fluorescence polarization binding assay | inhibition, % at 35 µM | actives 0.94% (n = 290,000) | AID 2012;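 also: calls also rest on retests at 20 µM and on dose response follow-up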
# HMGR II inh – inhibitors of class II HMG-CoA reductase from Enterococcus faecalis | inhibition, % at 10 µM | actives 0.41% (n = 190,000) | purified E. faecalis HMGR, NADPH absorbance 340 nm kinetic | AID 1066;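 active = inhibition above a set limit, the median over all tested compounds plus 3 SD, cut at about 9.5% in these data; inconclusive = no clear call, values can overlap the other calls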;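 also: enzyme runs in reverse so mevalonate oxidation gives rising NADPH absorbance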
# Numbers stand for hits; 0 = inactive; ? = inconclusive; - = no result shown; + = active, no number; ! = a repeat was not active. Sampled rows, rich in hits. Any-hit rate of the full collection: about 2.4%. Unless noted, no rule for the calls is given here.
SMILES,PHOSPHO1 inh,MLLE-PAM2 inh,PABP FP inh,eIF4H FP inh,HMGR II inh
O=c1cc(-c2ccc(O)cc2)oc2c1ccc1ccccc12,-,0,-,-,-
O=C(NCc1ccccc1)c1cccc(COc2cc(Cl)ccc2Cl)c1,0,0,0,0,0
O=c1[nH]c(CS(=O)(=O)c2ccccc2)nc2ccccc12,0,0,0,0,0
Cc1ccc(NC(=S)NNC(=O)c2ccccc2OC(F)F)cc1,86.5,0,0,0,0
Cc1ccc2nc(NCc3ccco3)c(C=NCc3ccco3)c(=O)n2c1,0,0,+,68,0
CC(CC(=O)OCC(=O)Nc1ccc2[nH]c(=O)[nH]c2c1)c1ccccc1 (configuration not stated),-,0,-,-,-
CC(C)(C)OC(=O)N1CCN(C(=O)Nc2ccc3c(c2)OCCO3)CC1,0,0,0,0,0
Cc1ccc(-c2nc3cnccn3c2Nc2c(C)cccc2C)o1,0,39.2,0,0,0
O=C1NN(c2cccc(Br)c2)C(=O)/C1=C/c1ccc(-c2cc([N+](=O)[O-])ccc2O)o1,0,0,0,96.1,-
CCN(CC)c1ccc(SS(=O)(=O)O)cc1,106!,43!,0,0,0
Cc1cc(C(=O)O)ccc1-c1ccc(/C=C2\SC(=O)N(CC(=O)Nc3ccc4c(c3)OCO4)C2=O)o1,0,0,?,?,-
Cc1coc2c1C(=O)C(=O)c1c-2ccc2c1CCCC2(C)C,0,0,+,64,0
COc1ccc(NC(=O)c2ccc(-c3ccc([N+](=O)[O-])cc3)o2)cc1OC,0,0,0,0,0
COc1cccc(C(=O)OCC(=O)NCCCc2ccccc2)c1,0,0,0,0,-
COC(=O)c1c(C)[nH]c(C(=O)COC(=O)CCNS(=O)(=O)c2cccc(C(F)(F)F)c2)c1C,-,0,-,-,-
Cc1cc(C(=O)N[C@H](c2ccccc2)[C@@]2(C)C[C@@H]2[C@@H](C)C(=O)Nc2ccc3ccccc3c2)no1,0,0,0,0,25
O=C(O)COc1ccc(/C=N/NC(=O)c2ccc(-c3csc(Nc4ccc(Cl)cc4)n3)cc2)cc1,0,0,0,97.9,-
Nc1c(C(=O)NCC2CCCO2)sc2nc3c(c(-c4ccco4)c12)CC/C3=C\c1ccco1 (configuration not stated),0,0,0,109.5,0
Cc1cccc(C)c1OCc1n[nH]c(=S)n1-c1ccccc1,0,0,0,0,0
COc1cc2c(cc1OC)CN(C(=O)Cn1ccccc1=O)CC2,0,0,0,79.3,-
Cc1ccnc(SC2CC(=O)N(c3ccc([N+](=O)[O-])cc3)C2=O)n1 (configuration not stated),0,39,0,0,-
Cc1ccc(C2=NNC(=O)C(c3ccc(Cl)cc3)C2)cc1 (configuration not stated),0,0,0,0,0
Cc1cc(C(=O)CSc2nnnn2-c2ccccc2)c(C)n1CCc1ccccc1,84,0,0,0,0
CC(NC(=O)OCc1ccccc1)C(=O)NCC(=O)NC(Cc1ccc(OC(C)(C)C)cc1)C(=O)OC(C)(C)C (configuration not stated),0,0,0,0,0
Cn1ncc(Cl)c1C(=O)N1CCN(c2ncccn2)CC1,63,0,0,0,0
SMILES,PHOSPHO1 inh,MLLE-PAM2 inh,PABP FP inh,eIF4H FP inh,HMGR II inh
N#CC1=C(N)C(C#N)(C#N)C(c2cccnc2)C2CC(c3ccccc3)CC=C12 (configuration not stated),0,0,+,?,0
CCC[n+]1c2ccccc2cc2ccccc21,0,0,+,0,-
CC(C)COC(=O)Nc1nnc(SCCOc2ccccc2)s1,0,0,0,0,13
O=C(COC(=O)c1cc2ccccc2o1)NCc1ccco1,-,0,-,-,-
CN(C)CCCNc1ccc(-c2n[nH]c(=O)c3ccccc23)cc1[N+](=O)[O-],0,0,0,0,-
CCN(CC)S(=O)(=O)c1cccc(-c2n[nH]c(=S)n2/N=C/c2ccc(OC)cc2)c1,83,0,0,0,0
COCC1CCCN(C(=O)c2cc(COc3ccc4ncccc4c3)on2)C1 (configuration not stated),0,0,0,0,-
COc1cccc(/C=N/Nc2nc3ccccc3n3cnnc23)c1,0,0,+,85,0
CCN(CC)Cc1c(C(=O)N/N=C/c2cccc3ccccc23)nnn1-c1nonc1N,0,0,0,0,-
COc1ccccc1NC(=S)NC(=O)/C=C/c1ccco1,0,0,+,0,0
NS(=O)(=O)c1ccc(NC(=S)NC(=O)/C=C/c2ccco2)cc1,0,0,0,85,0
COc1ccc(OCCOc2ccc(/C=C3\C(=N)N4N=C(C)SC4=NC3=O)cc2)cc1,-,0,-,-,-
